# Assay results taken from the supplement of paper PMC7156485.
# Counter-ions that a name gives are not always drawn. ± gives the standard deviation of the averaged measurements.
# System: HCC1569
# Experiment: cell number relative to DMSO (% of DMSO); higher = more cells (less growth inhibition / toxicity)
# Conditions: concentration: 10 µM; 24 h
# Outline: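 After 24 h at 37 °C with compounds at 10 µM, in triplicate, HCC1569 and TDF cells were fixed with 3.7% formaldehyde. Immunostaining used a rabbit anti-H1.0 antibody and an AlexaFluor 647 secondary, with DAPI, and six fields per well were imaged at ×10. H1.0 nuclear intensity or cell number is presented as percent of the plate control, from the median of replicates, with HCC1569 values smoothed for positional effects.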
# 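Further: TDF denotes transformed human dermal fibroblasts of mesenchymal origin.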
row,SMILES,cell number
1,Cl.N=C(N=C(N)N)N1CCOCC1 [Moroxydine.HCl],106
2,C=C1C(=CC=C2CCCC3(C)C2CCC3C(C)CCCC(C)C)CC(O)CC1O (stereo not given) [Alfacalcidol],100
3,"CCCCCC(=O)c1c(O)c(Cl)c(OC)c(Cl)c1O [1-(3,5-dichloro-2,6-dihydroxy-4-methoxyphenyl)-1-hexanone]",93.6
4,CS(=O)(=O)O.O=C1Nc2ccc(-c3cccnc3)cc2C1=Cc1ccc[nH]1 [JAK3 Inhibitor VI],73
5,O=C1c2c(O)ccc(O)c2C(=O)c2c(NCCNCCO)ccc(NCCNCCO)c21 [Mitoxantrone],53.2 ± 8.2
6,CC(C)NCC(O)c1ccc(O)c(O)c1 (racemic) [DL-Isoproterenol],107
7,CC1=CCC2(C)CCC(O)(C(C)C)C2C(OC(=O)c2ccc(O)cc2)C1 (stereo not given) [Ferutinin],102
8,CSCC[C@@H](C=O)NC(=O)[C@H](CC(C)C)NC(=O)[C@H](CC(C)C)NC(C)=O,99.2
9,C=C(C)C1CCC2(C(=O)O)CCC3(C)C(CCC4C5(C)CCC(O)C(C)(C)C5CCC43C)C12 (stereo not given) [Betulinic acid],101
10,N#CC(=C(N)Sc1ccccc1N)c1cccc(C(O)c2ccncc2)c1 (stereo not given) [MEK Inhibitor I],77.2
11,COc1cc2c(Nc3ccc(NC(=O)c4ccccc4)cc3)ncnc2cc1OCCCN1CCOCC1,49.8
12,Cc1scc2c1N(C(=O)CN1CCN(C)CC1)c1ccccc1NC2=O.Cl.Cl [Telenzepine.2HCl],101
13,O=C1c2ccccc2-c2n[nH]c3cccc1c23 [JNK Inhibitor II],91.4
14,CCCC(=O)Oc1ccc2[nH]c(C(=O)c3cc4ccccc4[nH]3)cc2c1 [PDGF Receptor Tyrosine Kinase Inhibitor II],86.9
15,COc1cc(CNC(=O)CCCCC=CC(C)C)ccc1O [Capsaicin],99 ± 1.3
16,CC(C)(C=O)Cc1cc(C(C)(C)C)c(O)c(C(C)(C)C)c1,109
17,CC(C)C[C@@H](C(=O)O)c1cc(-c2ccc(C(F)(F)F)cc2)cc(-c2ccc(C(F)(F)F)cc2)c1,98.7
18,NC(=O)c1cccc(NC(=O)/C=C/c2c[nH]c3ccccc23)c1 [(E)-3-(3-(1H-indol-3-yl)acrylamido)benzamide],97.9
19,CN1C(C(=O)Nc2ccccn2)=C(O)c2sccc2S1(=O)=O [Tenoxicam],100
20,COc1ccccc1N1CCN(CCCNc2cc(=O)n(C)c(=O)n2C)CC1.Cl [Urapidil hydrochloride],101

row,SMILES,cell number
1,CCCCCOc1ccccc1C(O)CC#CCCCC(=O)OC (stereo not given),103
2,CSc1ccc2c(c1)N(CCC1CCCCN1C)c1ccccc1S2.Cl (stereo not given) [Thioridazine hydrochloride],86.6
3,COc1ccc(Cl)cc1C(=O)NCCc1ccc(S(=O)(=O)NC(=O)NC2CCCCC2)cc1 [Glyburide],107
4,N#Cc1c(N(CC(=O)[O-])CC(=O)[O-])sc(C(=O)[O-])c1CC(=O)[O-].[Sr+2].[Sr+2],100
5,Cc1cc(CS(=O)(=O)c2ccccc2)cc(OCc2ccc(CN3CCC[C@@H]3CO)cc2)c1 [PF-543 hydrochloride],95.8
6,"OC[C@@H](O)[C@H]1NC[C@@H](O)[C@H]1O [1,4-Dideoxy-1,4-imino-D-mannitol hydrochloride]",99.9
7,Cl.NC(CO)C(=O)NNCc1ccc(O)c(O)c1O (stereo not given) [Benserazide hydrochloride],91.1
8,"CCN(NO)C1=CC(=O)C(=O)C=C1 [ET-3,4-dephostatin]",79.5
9,C=CCc1ccccc1OCC(O)CNC(C)C.Cl (stereo not given) [Alprenolol hydrochloride],96.8
10,OC1CCN2Cc3ccccc3N=C12 (stereo not given) [Vasicine],102
11,"CN(C)C(=O)N=NC(=O)N(C)C [N,N,N',N'-Tetramethylazodicarboxamide]",94.8
12,COc1ccc2c3c1OC1CC(O)C=CC31CCN(C)C2 (stereo not given) [Galanthamine],101
13,COc1cc2ncc(-c3ccccc3)nc2cc1OC [Tyrphostin AG 1296],98.1
14,O=C(O)c1ccc(NC(=O)[C@H](CC2CCCC2)n2cnc(C(F)(F)F)c2)nc1,100
15,"O=C(CCCCCCc1ccccc1)c1ncc(-c2ccccn2)o1 [7-phenyl-1-[5-(2-pyridinyl)-1,3-oxazol-2-yl]-1-heptanone]",104
16,CC12C=Cc3occc3C1CCC13CC(=O)C(CCC12)C3 (stereo not given) [16-Oxokahweol],97.7
17,CCC1(c2ccccc2)C(=O)NCNC1=O [Primidone],102
18,CC1(C)CC1C(=O)NC(=CCCCCSCC(N)C(=O)O)C(=O)O (stereo not given) [Cilastatin],100
19,O=C1c2c(O)cc(O)cc2OC(c2ccc(O)c(O)c2)C1O (racemic),108
20,CCCNCC(O)COc1ccccc1C(=O)CCc1ccccc1.Cl (stereo not given) [Propafenone hydrochloride],95.4
